Measured values published in PubChem BioAssay (NCATS).
Results filed as inconclusive are left out. Activity calls are given as the source filed them. Calls follow the shape of the dose curve; as a rule, active = well fitted curve in the direction sought with a large enough effect; inconclusive = small, poorly fitted or top-dose-only effect, or another doubt; inactive = no such curve, though single readings can be large or run the other way.

Experiment: qHTS Assay for Identifying Gametocytocidal Compounds (AID 743244);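 as to max response: actives lower the fluorescent signal which means gametocytes are killed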
Details: P. falciparum 3D7 stage III-V gametocytes, alamarBlue, 72 h; max response: stronger effect = lower value
Method in brief: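 Stage III-V P. falciparum 3D7 gametocytes, 20,000 per well, were exposed to compounds for 72 h at 37C, 5% CO2. AlamarBlue was then added for 24 h and viability was read as fluorescence at Ex 525/Em 598 nm.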
% is scaled to controls: 0 for no effect and ±100 for the full control effect; potency is read from the fitted curve at half-maximal effect.

SMILES | max response | Potency
Cc1ccc(/C=N/n2c(-c3ccccc3)csc2=S)cc1 | -23% (inactive) | –
C[C@H]1C[C@@H]2[C@H]([C@@H](O)C[C@@]3(C)[C@H]2CC[C@]3(O)C(=O)CO)[C@@]2(C)C=CC(=O)C=C12 | -12.4% (inactive) | –
CCCC(=O)O[C@]1(C(=O)COC(=O)CC)CC[C@H]2[C@@H]3CCC4=CC(=O)CC[C@]4(C)[C@H]3[C@@H](O)C[C@@]21C | 31.6% (inactive) | –
CCCCC/C=C\C/C=C\CCCCCCCC(=O)NC(C)c1ccccc1 (configuration not stated) | -1.75% (inactive) | –
O=C(NN1CCCC1)NS(=O)(=O)c1ccc(Cl)cc1 | 0.581% (inactive) | –
CN=C(N)NC(=O)Nc1c(C)cccc1C | 9.51% (inactive) | –
CN(CC1(C)CCCO1)S(=O)(=O)c1ccc(Cl)c(S(N)(=O)=O)c1 (configuration not stated) | -10.7% (inactive) | –
O=C(O)c1[nH]n(-c2ccc(S(=O)(=O)O)cc2)c(=O)c1N=Nc1ccc(S(=O)(=O)O)cc1 | -0.65% (inactive) | –
CO[C@@]1(NC(=O)CSC[C@@H](N)C(=O)O)C(=O)N2C(C(=O)O)=C(CSc3nnnn3C)CS[C@@H]21 | 3.25% (inactive) | –
O=C1[C@@H]2[C@H]3CC[C@H](C3)[C@@H]2C(=O)N1CCCCN1CCN(c2ncccn2)CC1 | 4.19% (inactive) | –
CCCCCCCCCCCCCCCCCCNC(=O)OC1CCN(C(=O)OC[C@H](COC(=O)N(Cc2cccc[n+]2CC)C(=O)c2ccccc2OC)OC)CC1 | – | 15.8 µM (active)
CCCC(=O)O[C@]1(C(=O)CCl)[C@@H](C)C[C@H]2[C@@H]3CCC4=CC(=O)C=C[C@]4(C)[C@@]3(F)C(=O)C[C@@]21C | 13.2% (inactive) | –
COc1ccccc1OCC1CNC(=O)O1 (configuration not stated) | -14.2% (inactive) | –
O=C(CCC1CCN(Cc2ccccc2)CC1)c1ccc2c(c1)NCCCC2 | -4.54% (inactive) | –
CO[C@@H]1[C@@H](OC)[C@H](C)[C@@](O)(CC(=O)O)O[C@H]1[C@H](C)[C@H]1O[C@@]2(CC[C@@](C)([C@H]3CC[C@@](C)([C@@H]4O[C@@H]([C@H]5O[C@](C)(O)[C@H](C)C[C@@H]5C)C[C@@H]4OC4C[C@H](OC)[C@@H](OC)[C@H](C)O4)O3)O2)C[C@H](O)[C@H]1C (some centres not stated) | – | 0.0935 µM (active)
CCOC(=O)NNc1nncc2ccccc12 | -13.4% (inactive) | –

SMILES | max response | Potency
CCCc1c2oc(C(=O)O)cc(=O)c2cc2c(=O)cc(C(=O)O)n(CC)c12 | -6.99% (inactive) | –
c1ccc(C(O[C@H]2CCCN(CCc3ccc4c(c3)OCO4)C2)c2ccccc2)cc1 | -6.18% (inactive) | –
CN1C(CSCC(F)(F)F)Nc2cc(Cl)c(S(N)(=O)=O)cc2S1(=O)=O (configuration not stated) | 2.14% (inactive) | –
Nc1ncnc2nc[nH]c12 | 3.66% (inactive) | –
OCCCc1ccccc1 | -2.92% (inactive) | –
O=C(O)CCCC[C@@H]1SC[C@@H]2NC(=O)N[C@@H]21 | -7.74% (inactive) | –
C[C@@]12CCC[C@H]1[C@@H]1CC[C@H]3C[C@@H](O)CC[C@]3(C)[C@H]1CC2 | 4.41% (inactive) | –
CC(COc1ccccc1)NN (configuration not stated) | -1.29% (inactive) | –
CC1c2ccccc2CN1NC(=O)c1ccc(Cl)c(S(N)(=O)=O)c1 (configuration not stated) | 33.5% (inactive) | –
CN1CC(=O)N2[C@H](c3ccc4c(c3)OCO4)c3[nH]c4ccccc4c3C[C@@H]2C1=O | -3.23% (inactive) | –
CCOC(=O)O[C@]1(C(=O)OCCl)CC[C@H]2[C@@H]3CCC4=CC(=O)C=C[C@]4(C)[C@H]3[C@@H](O)C[C@@]21C | -2.36% (inactive) | –
CCOC(=O)Cn1cccc1-c1nc(-c2ccc(OC)cc2)c(-c2ccc(OC)cc2)s1 | 9.5% (inactive) | –
C[C@]12CCC(=O)C=C1CC[C@@H]1[C@@H]2[C@@H](O)C[C@@]2(C)[C@H]1CC[C@]2(O)C(=O)COC(=O)CCC(=O)O | -22.1% (inactive) | –
CC(=O)OCC(=O)Nc1cc(C#N)cc(NC(=O)COC(C)=O)c1Cl | -6.24% (inactive) | –
CCO[C@H](Cc1ccc(OCCc2ccc(OS(C)(=O)=O)cc2)cc1)C(=O)O | 6.84% (inactive) | –
O=C(O)C(=O)Nc1cccc(-c2nn[nH]n2)c1 | -10.1% (inactive) | –
